What was measured:
[1] = molecular target: Protein kinase C gamma type (Homo sapiens) (UniProt P05129); conditions: at 1 µM;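 also: each value is an averaged percent inhibition of the enzyme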
[2] = molecular target: T1, Protein kinase C iota type (Homo sapiens) (UniProt P41743); conditions: at 0.1 µM
T1 sequence (whole entry): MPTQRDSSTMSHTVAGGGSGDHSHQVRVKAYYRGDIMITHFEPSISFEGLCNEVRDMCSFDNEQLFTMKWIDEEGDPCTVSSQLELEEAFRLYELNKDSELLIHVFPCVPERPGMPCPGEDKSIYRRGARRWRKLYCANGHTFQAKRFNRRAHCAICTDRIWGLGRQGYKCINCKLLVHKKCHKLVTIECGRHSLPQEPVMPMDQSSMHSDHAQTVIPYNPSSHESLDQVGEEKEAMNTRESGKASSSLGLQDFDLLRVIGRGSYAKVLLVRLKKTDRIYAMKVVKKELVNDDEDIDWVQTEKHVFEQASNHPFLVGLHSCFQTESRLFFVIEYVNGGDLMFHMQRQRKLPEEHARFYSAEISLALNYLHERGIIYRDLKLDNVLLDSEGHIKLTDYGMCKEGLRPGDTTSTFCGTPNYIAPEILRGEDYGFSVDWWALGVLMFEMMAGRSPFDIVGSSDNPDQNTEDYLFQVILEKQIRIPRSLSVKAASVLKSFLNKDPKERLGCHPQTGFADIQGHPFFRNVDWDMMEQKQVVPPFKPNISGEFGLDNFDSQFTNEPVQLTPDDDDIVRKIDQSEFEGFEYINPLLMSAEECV

[3] = molecular target: T1, Protein kinase C iota type (Homo sapiens); conditions: at 1 µM
[4] = molecular target: Protein kinase C theta type (Homo sapiens) (UniProt Q04759); conditions: at 0.1 µM
[5] = molecular target: Protein kinase C theta type (Homo sapiens) (UniProt Q04759); conditions: at 1 µM
[6] = molecular target: Protein kinase C beta type (Homo sapiens) (UniProt P05771); conditions: at 0.1 µM
[7] = molecular target: Protein kinase C beta type (Homo sapiens) (UniProt P05771); conditions: at 1 µM
[8] = molecular target: T2, Serine/threonine-protein kinase D1 (Homo sapiens) (UniProt Q15139); conditions: at 0.1 µM
T2 sequence (whole entry): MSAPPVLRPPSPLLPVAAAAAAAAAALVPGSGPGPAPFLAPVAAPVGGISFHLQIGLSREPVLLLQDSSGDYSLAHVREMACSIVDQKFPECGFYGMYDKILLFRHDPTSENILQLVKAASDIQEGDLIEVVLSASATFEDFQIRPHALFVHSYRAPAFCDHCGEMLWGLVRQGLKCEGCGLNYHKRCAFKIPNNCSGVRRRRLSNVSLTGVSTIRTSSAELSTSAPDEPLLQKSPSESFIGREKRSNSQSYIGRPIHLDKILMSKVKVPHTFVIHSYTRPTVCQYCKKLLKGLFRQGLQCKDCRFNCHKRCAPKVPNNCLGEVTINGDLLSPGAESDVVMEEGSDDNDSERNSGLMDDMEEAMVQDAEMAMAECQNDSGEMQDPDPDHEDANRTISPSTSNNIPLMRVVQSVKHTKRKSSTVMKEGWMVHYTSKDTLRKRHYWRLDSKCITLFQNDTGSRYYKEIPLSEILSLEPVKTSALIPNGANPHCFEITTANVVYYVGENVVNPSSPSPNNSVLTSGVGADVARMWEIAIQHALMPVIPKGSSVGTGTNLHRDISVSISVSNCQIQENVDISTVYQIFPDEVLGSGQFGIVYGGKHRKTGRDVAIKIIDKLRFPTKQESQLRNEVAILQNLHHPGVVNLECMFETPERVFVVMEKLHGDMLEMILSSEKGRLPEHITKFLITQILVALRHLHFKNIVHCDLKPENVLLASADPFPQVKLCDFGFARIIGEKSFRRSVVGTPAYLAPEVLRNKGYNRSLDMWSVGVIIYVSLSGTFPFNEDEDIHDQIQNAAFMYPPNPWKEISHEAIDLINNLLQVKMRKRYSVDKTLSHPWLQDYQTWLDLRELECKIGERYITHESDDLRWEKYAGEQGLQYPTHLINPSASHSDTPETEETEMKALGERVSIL

[9] = molecular target: T2, Serine/threonine-protein kinase D1 (Homo sapiens); conditions: at 1 µM
[10] = molecular target: T3, Serine/threonine-protein kinase D2 (Homo sapiens) (UniProt Q9BZL6); conditions: at 0.1 µM;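 also: reported percent inhibition values are means, part of the GSK PKIS kinase panel screen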
T3 sequence (whole entry): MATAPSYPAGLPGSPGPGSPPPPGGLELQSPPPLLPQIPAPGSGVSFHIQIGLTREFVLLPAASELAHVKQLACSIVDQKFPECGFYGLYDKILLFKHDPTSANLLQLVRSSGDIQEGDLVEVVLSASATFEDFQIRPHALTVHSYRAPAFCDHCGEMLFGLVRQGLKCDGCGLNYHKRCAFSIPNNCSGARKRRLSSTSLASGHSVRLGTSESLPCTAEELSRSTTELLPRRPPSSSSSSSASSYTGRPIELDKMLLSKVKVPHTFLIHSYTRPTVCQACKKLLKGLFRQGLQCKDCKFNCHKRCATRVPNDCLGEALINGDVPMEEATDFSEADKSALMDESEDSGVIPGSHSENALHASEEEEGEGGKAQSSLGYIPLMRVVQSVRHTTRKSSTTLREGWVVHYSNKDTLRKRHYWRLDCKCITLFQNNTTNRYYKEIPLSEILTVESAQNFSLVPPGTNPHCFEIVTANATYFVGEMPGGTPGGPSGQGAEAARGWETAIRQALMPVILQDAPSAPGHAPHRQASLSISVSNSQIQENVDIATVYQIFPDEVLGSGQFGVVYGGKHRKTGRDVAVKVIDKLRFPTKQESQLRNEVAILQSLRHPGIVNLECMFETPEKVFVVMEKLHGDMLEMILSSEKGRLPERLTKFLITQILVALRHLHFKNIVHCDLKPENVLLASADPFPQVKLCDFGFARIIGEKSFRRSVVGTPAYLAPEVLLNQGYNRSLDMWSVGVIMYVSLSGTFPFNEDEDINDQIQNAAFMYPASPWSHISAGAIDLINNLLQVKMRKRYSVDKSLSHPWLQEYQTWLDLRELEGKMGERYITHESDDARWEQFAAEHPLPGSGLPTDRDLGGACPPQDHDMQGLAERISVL

Protein kinase C theta type (Homo sapiens), sequence (Q04759 whole entry, looked up): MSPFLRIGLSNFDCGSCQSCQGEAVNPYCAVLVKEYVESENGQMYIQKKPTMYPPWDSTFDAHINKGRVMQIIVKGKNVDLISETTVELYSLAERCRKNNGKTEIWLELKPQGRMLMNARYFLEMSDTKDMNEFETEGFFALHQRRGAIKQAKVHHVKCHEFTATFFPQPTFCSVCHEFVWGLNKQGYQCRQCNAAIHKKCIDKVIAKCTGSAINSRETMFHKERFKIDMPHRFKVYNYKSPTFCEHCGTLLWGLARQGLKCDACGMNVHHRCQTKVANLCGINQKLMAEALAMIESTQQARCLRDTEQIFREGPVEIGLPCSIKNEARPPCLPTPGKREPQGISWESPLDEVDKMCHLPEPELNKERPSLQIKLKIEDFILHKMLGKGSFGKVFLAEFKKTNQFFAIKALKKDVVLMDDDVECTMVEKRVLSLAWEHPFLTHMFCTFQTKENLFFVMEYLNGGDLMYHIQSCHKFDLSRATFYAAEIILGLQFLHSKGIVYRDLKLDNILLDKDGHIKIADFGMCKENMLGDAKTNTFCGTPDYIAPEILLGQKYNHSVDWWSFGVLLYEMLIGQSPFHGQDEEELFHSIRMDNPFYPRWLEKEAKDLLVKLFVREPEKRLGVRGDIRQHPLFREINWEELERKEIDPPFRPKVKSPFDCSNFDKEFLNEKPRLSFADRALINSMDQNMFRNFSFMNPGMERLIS
Protein kinase C beta type (Homo sapiens), sequence (P05771 2-671 limits assumed): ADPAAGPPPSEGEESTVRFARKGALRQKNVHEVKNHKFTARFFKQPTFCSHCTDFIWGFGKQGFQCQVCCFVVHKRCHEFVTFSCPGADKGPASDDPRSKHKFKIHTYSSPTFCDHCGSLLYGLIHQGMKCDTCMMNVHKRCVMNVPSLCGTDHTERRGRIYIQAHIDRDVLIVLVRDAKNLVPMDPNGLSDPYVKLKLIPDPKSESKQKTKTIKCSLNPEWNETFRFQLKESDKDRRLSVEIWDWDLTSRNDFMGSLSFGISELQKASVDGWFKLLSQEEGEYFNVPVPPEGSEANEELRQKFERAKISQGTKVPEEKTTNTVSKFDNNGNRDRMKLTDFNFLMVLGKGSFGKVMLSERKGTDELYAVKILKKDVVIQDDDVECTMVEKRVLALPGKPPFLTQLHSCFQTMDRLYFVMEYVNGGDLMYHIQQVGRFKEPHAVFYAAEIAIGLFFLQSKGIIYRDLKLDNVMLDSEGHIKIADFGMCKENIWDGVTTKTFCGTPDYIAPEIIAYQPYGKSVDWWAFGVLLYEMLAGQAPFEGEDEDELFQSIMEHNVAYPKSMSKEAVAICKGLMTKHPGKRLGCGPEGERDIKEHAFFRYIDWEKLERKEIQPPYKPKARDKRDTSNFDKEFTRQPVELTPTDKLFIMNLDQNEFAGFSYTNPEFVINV

Structure (SMILES)	inhibition [1] [%]	inhibition [2] [%]	inhibition [3] [%]	inhibition [4] [%]	inhibition [5] [%]	inhibition [6] [%]	inhibition [7] [%]	inhibition [8] [%]	inhibition [9] [%]	inhibition [10] [%]
COc1ccc2[nH]c3c4[nH]c5ccc(OC)cc5c4c4c(c3c2c1)C(=O)NC4=O	11.7	0.72	0.15	4.69	20.9	3.68	12.9	5.02	27	8.15
CCN(CC)S(=O)(=O)c1ccc(OC)c(Nc2ncc(-c3ccccc3)o2)c1	3.98	0.63	-0.91	1.36	1.38	0.23	1.41	1.66	0.39	0.75
COc1cccc(-n2ncc3c(N/N=C/c4ccc(F)cc4)ncnc32)c1	2.6	1.87	1.45	2.53	4.19	2.56	0.22	3.64	4.89	3.35
Cc1cccc(Nc2ncc(-c3ccccc3)o2)c1	7.25	1.43	2.2	4.9	6.83	2.39	7.38	3.07	5.44	3.21
CCc1nn2ncccc2c1-c1ccnc(NC2CC2)n1	4.3	0.47	0.64	0.97	1.63	1.1	3.32	2.35	4.56	2.36
c1ccc(COc2ccc(Nc3ncnc4ccc(-c5ccco5)cc34)cc2)cc1	0.84	-1.29	-0.86	-2.6	-0.62	0.49	0.58	1.25	0.71	3.12
CC(=O)NCc1cccc(C#Cc2cncnc2Nc2ccc(OCc3cccc(F)c3)c(Cl)c2)c1	1.3	0.84	0.45	0.15	-0.29	0.7	0.37	3.28	2.11	0.45
COc1cccc(-c2c[nH]c3c(N/N=C/c4ccncc4)ncnc23)c1	7.65	4.1	20.3	0.91	0.99	1.66	5.79	1.3	6.07	1.26

Reference: ChEMBL document CHEMBL1961873, “Compounds: GSK PKIS; Assays: Nanosyn kinase panel” (2012)
